BoNT A protease: BoNT/A light chain protease inhibitors, primary screen, biochemical, flow cytometry, MLPCN library. 360,000 compounds, 0.17% hits. inhibition, % at 10 µM. Botulinum neurotoxin type A light chain protease (Clostridium botulinum A str. ATCC 3502). multiplex microsphere protease substrate cleavage. AID 588499, 2011
BH1578 lux ind: inducers of Vibrio cholerae quorum light production without autoinducers, primary screen, BH1578 luxS cqsA deficient, single point | V. cholerae BH1578 lux reporter, luminescence, 6 h | activation, % at 18.7 µM | 350,000 compounds, 0.16% hits; in the data active = activation mostly above about 9.7%, no sharp cut-off; inconclusive = no clear call, values can overlap the other calls; inactive = mostly below about 3.7%
MazEF act: activators of E. coli MazEF toxin-antitoxin RNase, primary screen, biochemical, fluorescence, uHTS | Endoribonuclease toxin MazF (Escherichia coli (strain K12)), P0AE70 | FAM/BHQ RNA-DNA oligo cleavage fluorescence, 5 h | activation, % at 20 µM | 350,000 compounds, 0.32% hits | AID 504720, 2011; in the data active = activation above about 50%
BoNT-F LC inh: BoNT/F light chain protease inhibitors, primary screen, biochemical, flow cytometry, MLPCN library; Botulinum neurotoxin type F light chain protease (Clostridium botulinum); Multiplex microsphere protease cleavage assay; inhibition, % at 10 µM; 360,000 compounds, 0.22% hits; in the data active = inhibition above about 35%, passing the limit was not always enough; inconclusive = no clear call, values can overlap the other calls
Autofluor counter: compound fluorescence in toxin protease inhibitor counterscreen; AID 624483; fluorescence intensity (no concentration beside the values); 360,000 compounds, 3.1% hits; compound autofluorescence counterscreen, microsphere flow cytometry; stronger effect = higher value; in the data active = fluorescence intensity above about 16000; inconclusive = no clear call, values can overlap the other calls
Anthrax LF inh2: Bacillus anthracis LF protease inhibitors, primary screen, biochemical, multiplex microsphere, MLPCN library | AID 588501, 2011 | 360,000 compounds, 0.12% hits | multiplex microsphere protease cleavage assay | inhibition, % at 10 µM
Target sequence (P15917 whole entry, looked up): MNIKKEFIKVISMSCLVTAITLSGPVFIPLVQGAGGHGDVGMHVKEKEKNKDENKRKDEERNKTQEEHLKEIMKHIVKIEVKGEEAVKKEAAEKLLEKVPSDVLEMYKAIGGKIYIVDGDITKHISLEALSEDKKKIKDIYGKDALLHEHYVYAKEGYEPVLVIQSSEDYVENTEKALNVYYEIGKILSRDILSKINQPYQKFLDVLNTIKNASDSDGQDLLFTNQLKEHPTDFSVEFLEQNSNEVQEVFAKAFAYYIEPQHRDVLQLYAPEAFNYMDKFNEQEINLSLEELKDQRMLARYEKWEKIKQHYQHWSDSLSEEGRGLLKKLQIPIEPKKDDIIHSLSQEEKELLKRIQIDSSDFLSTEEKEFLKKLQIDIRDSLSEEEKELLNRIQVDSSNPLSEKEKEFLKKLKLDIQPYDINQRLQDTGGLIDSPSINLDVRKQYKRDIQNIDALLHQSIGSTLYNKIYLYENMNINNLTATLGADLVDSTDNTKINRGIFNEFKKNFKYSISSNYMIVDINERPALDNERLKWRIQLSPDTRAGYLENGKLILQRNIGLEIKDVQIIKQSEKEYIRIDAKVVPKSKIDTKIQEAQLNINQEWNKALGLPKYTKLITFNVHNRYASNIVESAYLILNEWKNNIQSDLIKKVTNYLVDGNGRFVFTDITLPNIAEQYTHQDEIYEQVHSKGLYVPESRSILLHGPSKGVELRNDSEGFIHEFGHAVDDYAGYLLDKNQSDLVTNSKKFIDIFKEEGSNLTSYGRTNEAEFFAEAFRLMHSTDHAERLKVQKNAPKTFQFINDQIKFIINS
Large screens that a line does not name were inactive; ! = not confirmed by another sample. Most compounds without a hit are left out; they make up all but 3.9% or so of the library. Rule as the data show it, unless noted: active = inhibition above about 30%; inconclusive = no clear call, values can overlap the other calls; inactive = below that.

CCOC(=O)c1sc2ncnc(NCC(c3cccs3)N(C)C)c2c1C (stereo not given)	Autofluor counter 24092
O=C(NCC(=O)N1CC=C(c2ccccc2)CC1)c1ccco1	none
CSc1cccc(NC(=S)NCCCN2CCN(c3ccc(F)cc3)CC2)c1	none
CSc1ccccc1NC(=O)CN(c1cccc(C)c1)S(C)(=O)=O	Autofluor counter 23782
COc1ccc(Cl)cc1NC(=O)C1COc2ccccc2O1 (stereo not given)	none
O=C(C1CC1)N1CCC(c2nc(-c3ccc(S(=O)(=O)N4CCCC4)cc3)no2)CC1	none
CCN(C(=O)c1cc2ccccc2oc1=O)c1cccc(C)c1	Autofluor counter 20635
Cc1cccc(CN2CCN(CC(=O)O)C2=O)c1	Autofluor counter 19589
C=CCn1c(Cc2csc(N)n2)nnc1SCC(=O)OCC	Autofluor counter 22718
O=C(c1cccs1)N1CCN(S(=O)(=O)c2ccc(F)cc2)CC1	none (no result: BoNT A protease, BH1578 lux ind, BoNT-F LC inh, Autofluor counter, Anthrax LF inh2)
Cc1nn(Cc2cccc(C(=O)Nc3ccn(Cc4ccccc4F)n3)c2)c(C)c1[N+](=O)[O-]	none
Cc1ccc(CNC(=O)CCS(=O)(=O)c2ccc3c(c2)NC(=O)CS3)cc1	none
CCOC(=O)N1CCN(C(=O)c2cccc(-n3c(=S)[nH]c4cc(Cl)ccc4c3=O)c2)CC1	Autofluor counter 20777
Cc1ccc(C)c(-n2c(-c3ccc(Br)cc3)csc2=NC(=O)c2ccccc2F)c1	none
COc1cccc(C(=O)NCc2ccc(N3CCN(C(=O)OC(C)(C)C)CC3)cc2)c1	Autofluor counter 20260
COc1cc(OC)cc(C(=O)Nc2ccc(C(=O)NCC3CCCO3)cc2)c1 (stereo not given)	BoNT-F LC inh inconclusive
COc1ccc(C)cc1NC(=O)c1ccc(N(C)S(C)(=O)=O)cc1	none
COCCNC(=O)CN(C(=O)Cn1nnc2ccccc21)c1cc(C)cc(C)c1	none
CCc1cccc(N=c2c([N+](=O)[O-])nn(-c3ccc(Cl)cc3)n2O)c1	Autofluor counter 22799
Cc1ccccc1OC(=O)C1C(c2ccccc2)C(C(=O)O)C1c1ccccc1 (stereo not given)	Autofluor counter 20251
Cc1ccc(-n2c(Cc3ccccc3)nnc2SCC(=O)NNC(=O)Cc2ccccc2)cc1	Autofluor counter 16282
Cc1ccc(OCCn2c(C)c(/C=N/n3cnnc3)c3ccccc32)cc1	BoNT-F LC inh inconclusive
O=C(NC1CCCCC1)C1c2ccccc2OCC(=O)N1CC(F)(F)F (stereo not given)	none (no result: BH1578 lux ind, MazEF act)
Cc1cc(C(N)=O)c2cc(Br)ccc2n1	Autofluor counter 20846
NC(=O)NC(c1ccccc1)c1ccccc1	none
CC(C)C1=C2OC(N)=C(C#N)C(C#N)=C2C(C)CC1 (stereo not given)	Autofluor counter 22045
COc1ccc(NC(=O)c2cc(-c3ccc(C)cc3)on2)cc1OC	BoNT-F LC inh inconclusive
CCc1c(C(=O)Nc2ccncc2)csc1C	Autofluor counter 23043
CCN(CC)S(=O)(=O)c1ccc2[nH]c(=O)c3ccccc3c2c1	BoNT A protease inconclusive, BoNT-F LC inh inconclusive
COc1ccc(C(=O)NCC(=O)N/N=C/c2cn[nH]c2-c2ccccc2)cc1	none
O=C(Cn1nnc(-c2ccc(CN3CCOCC3)cc2)n1)N1CCCc2ccccc21	Autofluor counter 22876
CSc1ccc(-c2cc3c(c4c2ccn4C)C2CCC3C2)cc1 (stereo not given)	none (no result: BH1578 lux ind, MazEF act)
COc1ccccc1NC(=O)CSc1nnc(CC(=O)Nc2cccc(C(F)(F)F)c2)n1C	Autofluor counter 20559
O=C(O)C1Nc2ccc(Br)cc2C2C=CCC12 (stereo not given)	none (no result: BoNT A protease, BoNT-F LC inh, Autofluor counter, Anthrax LF inh2)
CCOc1ccc(C(=O)N2CCN(c3cccc(C)c3C)CC2)cc1	Autofluor counter 17197
CC(C)c1nnc(NC(=O)C2CCCCC2)s1	none
Cc1ccc(S(=O)(=O)NCCCNC(=O)c2ccccc2)cc1	Autofluor counter 23361
Cc1ccc2nc(-c3cccc(Br)c3)c(Cc3ccccc3)n2c1	none (no result: BH1578 lux ind, MazEF act)
O=C(Nc1ccc(F)cc1F)c1ccc(-n2cncn2)nc1	BoNT A protease inconclusive, Autofluor counter 21818
Cc1ccc(CNC(=O)c2ccc(CNS(=O)(=O)c3ccc4c(c3)C(C)(C)C(=O)N4C)cc2)o1	MazEF act 102
COc1ccc(CN(Cc2ccccn2)C(=O)CN2C(=O)COc3ccccc32)cc1	none
Cc1ccc(C(=O)Nc2cc3ccccc3oc2=O)cc1	none
Nc1c(S(=O)(=O)c2ccccc2)c2nc3ccccc3nc2n1/N=C/c1cccc(O)c1	BoNT-F LC inh inconclusive
CCOC(=O)c1c(C)[nH]c(C(=O)OCC(=O)NC(C)(C)C)c1C	none
Cc1nc(Nc2ccc3c(c2)OCCO3)c2oc3ccccc3c2n1	none
CCOC(=O)Cn1c(=O)oc2cc(S(=O)(=O)N(CCN(C)C)Cc3ccccc3)ccc21	Autofluor counter 23509
CC(=O)Nc1nc(C)c(Oc2ccc(Cl)cc2Cl)c(=O)[nH]1	BH1578 lux ind 16.7
Cc1nc2c(C(=O)NCCC3=CCCCC3)c[nH]n2c(=O)c1Cl	Autofluor counter 23190
CC(C)(C)OC(=O)C[C@@H]1C/C=C\C[C@@H](CC(=O)N[C@@H](CO)Cc2ccccc2)C(=O)N2CCC[C@@H]2COC1=O	none
COc1ccc(NC(=O)c2ccc(-n3cccn3)nc2)c(OC)c1	Autofluor counter 22774
O=C(NC(=S)Nc1ccccc1N1CCCC1)c1ccc(-c2cccc([N+](=O)[O-])c2)o1	BoNT A protease inconclusive, Autofluor counter 19601
CCCCSc1nc(N)c(C#N)c(-c2cccs2)c1C#N	Autofluor counter 19876
O=C(Cn1c(=O)n(-c2ccccc2)c(=O)c2sccc21)N1CCCC1	Autofluor counter 23839
CCOc1ccc(NC(=O)CNC(=O)c2nn(-c3ccc(OC)c(OC)c3)c(=O)c3ccccc23)cc1	none
CCCCOCCCNC(=O)c1cccs1	none
Cn1ncc([N+](=O)[O-])c1C(=O)Nc1ccn(Cc2ccccc2F)n1	Autofluor counter 24402
O=C(CN(Cc1ccccc1)S(=O)(=O)c1ccc2c(c1)OCCO2)N/N=C/c1ccc(F)cc1	none
O=[N+]([O-])c1ccc(/C=N/n2c(C3CCCCC3)n[nH]c2=S)cc1	BoNT A protease inconclusive, Autofluor counter 22651
CCN(CC)C(=O)c1sc2nc(-c3cccs3)cc(-c3cccs3)c2c1N	none
Cc1noc(C)c1-c1ccc(C(=O)N2CCN(C)CC2)c2occc12	none (no result: MazEF act)
NC(=S)NN=C1c2cc(OCCN3CCOCC3)ccc2-c2ccc(OCCN3CCOCC3)cc21	BoNT-F LC inh inconclusive
CC(=O)c1ccc(N2CCN(S(=O)(=O)c3cc4c(cc3C)NC(=O)CO4)CC2)cc1	none
CC1(C)CC(=O)C=C(Nc2ccccn2)C1	BoNT A protease inconclusive, Autofluor counter 21302

From PubChem BioAssay
